# Inconclusive results are not listed. A call without a number means that no potency is given here. Activity calls are given as the source filed them. The call rests on the fitted dose curve; in most records, active means well fitted inhibition curve with a large enough effect in the signal ratio, with a control signal flat (not every such curve was filed as active); inconclusive means small, poorly fitted or top-dose-only effect, or effect the other way, or a change in a side signal; inactive means flat fitted curve, though single readings scatter; the % refers to the signal ratio.
# Target: Peroxisome proliferator-activated receptor gamma (Homo sapiens) (UniProt P37231)
# Experiment: qHTS assay for small molecule antagonists of peroxisome proliferator-activated receptor gamma signaling (AID 588537)
# Conditions: HEK293 PPARg-UAS-bla, beta-lactamase ratio, antagonist mode; series mostly up to 76.8 µM
# From the text: NIH Chemical Genomics Center [NCGC]
# U.S. Environmental Protection Agency [EPA]
# National Institutes of Environmental Health Sciences [NIEHS]
# National Toxicology Program [NTP]
# The Peroxisome proliferator-activated receptors (PPARs) are lipid-activated transcription factors of the nuclear receptor superfamily with three distinct subtypes namely PPAR alpha, PPAR delta (also called PPAR beta) and PPAR gamma. All these subtypes heterodimerizes with Retinoid X receptor (RXR) and these heterodimers regulate transcription of various genes. PPAR-gamma (glitazone receptor) ligands have been used in the treatment of type 2 diabetes and dyslipidaemia. It is involved in the regulation of glucose and lipid metabolism. PPAR-gamma activates certain genes like Paraoxonase 1 which is responsible for hydrolyzing organophosphates. PPAR-gamma ligands may also be therapeutically important in the treatment of coronary artery disease, obesity and cancer and atherosclerosis.
# NCGC Assay Protocol Summary
# Using a beta-lactamase reporter-gene under control of Peroxisome Proliferator-Activated-gamma (PPAR-gamma) response element, a cell-based assay [GeneBLAzer PPAR-gamma-UAS-bla assay developed by Invitrogen] was used to measure PPAR-gamma ligands signaling. GeneBLAzer PPAR-gamma-UAS-bla-HEK293 cells were used with assay medium containing 1% charcoal/dextran treated FBS. The assay was performed in clear bottom black Greiner 1536-well plates. Library compounds were measured for their ability to inhibit the reporter gene activity. Compounds were screened in a titration series in 1536-well format. The fluorescence intensity (405 nm excitation, 460/530 nm emission) was measured using an EnVision plate reader. Data was normalized relative to Rosiglitazone control (50 nM, 100%), and DMSO only wells (basal, 0%). Concentration-response titration points for each compound were fitted to the Hill equation yielding concentrations of half-maximal inhibition (IC50) and maximal response (efficacy) values.
# qHTS protocol for PPAR-gamma beta-lactamase assay in antagonist mode
# [Step] [Parameter] [Value] [Description]
# 1. Reagent; 5 uL; 3000 cells/well
# 2. Incubation; 37 C for 6-6.5 hrs
# 4. Controls (GW9662, PPAR-gamma antagonist); 23 nL,
# 5. Agonist (Stimulator); 1uL; Rosiglitazone at 50 nM (final) concentration
# 6. Incubation; 37 C for 16 hrs
# 7. Detection reagent; 1 uL of CCF4-dye
# 8. Incubation; RT for 2 hrs
# 9. Detection; Fluorescence; Envision plate reader
# Sequence of Peroxisome proliferator-activated receptor gamma (Homo sapiens) (P37231 whole entry, looked up): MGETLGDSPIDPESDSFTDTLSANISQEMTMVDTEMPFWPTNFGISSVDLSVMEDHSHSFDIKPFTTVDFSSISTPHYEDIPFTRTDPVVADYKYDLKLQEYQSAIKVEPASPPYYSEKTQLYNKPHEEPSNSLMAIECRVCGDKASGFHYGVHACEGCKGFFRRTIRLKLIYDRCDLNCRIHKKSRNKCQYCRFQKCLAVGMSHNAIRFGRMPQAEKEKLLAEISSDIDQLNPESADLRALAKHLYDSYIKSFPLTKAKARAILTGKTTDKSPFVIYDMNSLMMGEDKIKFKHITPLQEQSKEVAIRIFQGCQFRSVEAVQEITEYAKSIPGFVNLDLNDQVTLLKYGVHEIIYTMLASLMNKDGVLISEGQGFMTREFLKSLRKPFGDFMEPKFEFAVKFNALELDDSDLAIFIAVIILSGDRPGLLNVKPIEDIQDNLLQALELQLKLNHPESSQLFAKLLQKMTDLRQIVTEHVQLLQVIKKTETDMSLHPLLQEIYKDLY
row,SMILES,Potency
1,O=C(O)c1cc(-c2ccccc2)nc2ccccc12,inactive
2,O=C(O)Cc1cccc2ccccc12,inactive
3,CC(=O)c1ccc(S(=O)(=O)NC(=O)NC2CCCCC2)cc1,inactive
4,CCCCC1C(=O)N(c2ccccc2)N(c2ccccc2)C1=O,inactive
5,CC/C(=C(\c1ccccc1)c1ccc(OCCN(C)C)cc1)c1ccccc1,inactive
6,O=c1c(-c2ccc(O)cc2)coc2cc(O)ccc12,inactive
7,O=c1c(O)c(-c2ccc(O)cc2)oc2cc(O)cc(O)c12,inactive
8,CCCNC(=O)NS(=O)(=O)c1ccc(Cl)cc1,inactive
9,O=C1NC(=O)C(c2ccccc2)(c2ccccc2)N1,inactive
10,O=c1cc(-c2ccc(O)cc2)oc2cc(O)cc(O)c12,44.7 µM (active)
11,CCn1cc(C(=O)O)c(=O)c2ccc(C)nc21,inactive

# Reference: PubChem BioAssay (NCATS)
